MCF10A rereplic: A quantitative high throughput screen for small molecules that induce DNA re-replication in MCF 10a normal breast cells; MCF 10A DNA re-replication, Hoechst nuclear intensity, 48 h; Potency, µM (titrated, usually from 46.1 µM), for the others: top-dose activity, positive = re-replication, usual class: activators; actives 2.9% (n = 350,000); AID 624296, 2012; note: % of control where 0% means no effect; nearly all actives have a fitted effect of over 50% in size
SW480 rereplic: A quantitative high throughput screen for small molecules that induce DNA re-replication in SW480 colon adenocarcinoma cells. Potency, µM (highest dose often 46.1 µM), inactives show at the top dose re-replication activation, usual class: activators. AID 624297, 2012. actives 1.8% (n = 340,000). SW480 DNA re-replication, Hoechst DNA content imaging, 48 h; note: % of control where 0% means no effect; nearly all actives have a fitted effect of over 55% in size
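Compounds, transferred as 23 nL by pin tool, were incubated with cells for 48 hr; DNA content per nucleus was then quantified by Hoechst staining and fluorescence plate imaging.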
KB-V1 cytotox: qHTS assay for MDR1-selective chemotherapeutics: Primary screen using the drug-selected MDR subline cells KB-V1; KB-V1 MDR cells viability, CellTiter-Glo, 72 h; Potency, µM (series often up to 46.1 µM), hits mostly cytotoxic; actives 3.4% (n = 400,000); AID 1347076, 2019; note: % is set by controls: 0 for no effect and ±100 for the full control effect; nearly all actives have a fitted effect of over 60% in size
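KB-V1 cells (P-gp-expressing MDR subline of KB-3-1) in phenol-red-free DMEM with 10% FBS were exposed to library compounds over a concentration series for 72 h at 37 degrees C. Viability read by CellTiter-Glo luminescence; concentration-effect curves fitted after normalization.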
PTAP TSG101 blk: qHTS Assay for Iinhibitors of HIV-1 Budding by Blocking the Interaction of PTAP/TSG101. Fluorescence polarization, FITC-PTAP peptide / Tsg101 binding. Potency, µM (series often up to 115 µM), without a hit: at the top dose activity change, negative = inhibition, actives largely listed as inhibitors. 340,000 tested, under 10 active. AID 493005, 2010; active = well fitted inhibition curve with a large enough effect in the main read-out, with a control signal flat, not every such curve was filed as active; inconclusive = small, poorly fitted or top-dose-only effect, or effect the other way, or a change in a side signal; inactive = no such curve, though single readings can be large or run the other way; note: % of control where 0% means no effect
Target sequence (Q99816 whole entry, looked up): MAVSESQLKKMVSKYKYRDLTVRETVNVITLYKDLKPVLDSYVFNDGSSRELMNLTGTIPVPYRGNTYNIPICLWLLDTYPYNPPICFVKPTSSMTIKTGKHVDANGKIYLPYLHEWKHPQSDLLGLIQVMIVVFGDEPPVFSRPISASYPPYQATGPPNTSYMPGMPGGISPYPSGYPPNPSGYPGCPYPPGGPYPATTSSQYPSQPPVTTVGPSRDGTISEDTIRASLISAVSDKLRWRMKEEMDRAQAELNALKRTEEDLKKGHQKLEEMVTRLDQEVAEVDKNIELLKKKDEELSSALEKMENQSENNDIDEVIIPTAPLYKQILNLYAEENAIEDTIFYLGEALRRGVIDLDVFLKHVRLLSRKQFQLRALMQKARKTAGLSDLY
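Steps: Tsg101 binding domain dispensed (10 uM final), compounds pinned in DMSO, FITC-labeled PTAP-motif peptide added (50 nM final); after 20 min binding at room temperature, polarization measured.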
KB-3-1 cytotox: qHTS assay for MDR1-selective chemotherapeutics: Primary screen using the parental adenocarcinoma cell KB-3-1; KB-3-1 viability, CellTiter-Glo ATP luminescence, 72 h; Potency, µM (doses to about 46.1 µM), actives largely listed as cytotoxic; actives 1.4% (n = 400,000); note: % is set by controls: 0 for no effect and ±100 for the full control effect; nearly all actives have a fitted effect of over 60% in size
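KB-3-1 cells, DMEM (no phenol red) + 10% FBS; compound by pin transfer, 72 h, 37 °C. Readout: CellTiter-Glo luminescence after 10 min. Data normalized, curve-fitted.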
PINK1 modulator: A Quantitative High throughput Screen to Identify Chemical Modulators of PINK1 Expression; PINK1 immunofluorescence, high-content cytometry, 24 h; Potency, µM (doses to about 76.6 µM), for inactives: top-dose activation (PINK1 increase), most hits filed as activators; actives 0.2% (n = 410,000); active = well fitted activation curve with a large enough effect; inconclusive = small, poorly fitted or top-dose-only effect; cell line not stated here; note: % of control where 0% means no effect; nearly all actives have a fitted effect of over 65% in size
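Readout is PINK1 immunofluorescence, quantified alongside mitochondrial, cell and nuclear markers by laser-scanning microplate cytometry. Cells from a stable line were exposed to compound titrations (5 concentrations) for 24 hours, with CCCP controls.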
* hit, by the source's call; [ ] = remark or other dose. Shown are actives, neighbours in structure and some others; about 6.8% of the full set was active somewhere. Unless noted, calls come from the whole dose curve; as a rule, active = well fitted curve in the direction sought with a large enough effect; inconclusive = small, poorly fitted or top-dose-only effect, or another doubt; inactive = no such curve, though single readings can be large; an effect the other way counts as inactive or inconclusive. Potency is the fitted concentration of half-maximal effect.

Results for Cc1ccc(C(C)C)c(OCCSc2nc(-c3ccccc3F)nc3cc(=O)[nH]n23)c1 ?
KB-V1 cytotox: inactive; KB-3-1 cytotox: inconclusive; PINK1 modulator: 4%

What do the screens show for `Cc1cccc(OC(=O)c2snnc2C)c1C`?
KB-V1 cytotox: inactive; KB-3-1 cytotox: inactive; PINK1 modulator: -1%

How did Oc1c(N=NC(=S)Nc2ccccc2F)c2ccccc2n1Cc1ccccc1 do in these assays?
MCF10A rereplic: inconclusive; SW480 rereplic: 1%; KB-V1 cytotox: inactive; PTAP TSG101 blk: -5%; KB-3-1 cytotox: inconclusive; PINK1 modulator: 3%

How did CCN1C(=O)C2(c3ccccc31)c1c(oc3ccc(F)cc3c1=O)C(=O)N2CCCOC (stereo unspecified) do in these assays?
KB-V1 cytotox: inactive; KB-3-1 cytotox: inactive; PINK1 modulator: 1%

How did O=C(CN1c2cccc3cccc(c23)S1(=O)=O)Nc1cccc(S(=O)(=O)N2CCOCC2)c1 do in these assays?
MCF10A rereplic: 2%; SW480 rereplic: -4%; KB-V1 cytotox: 18µM*; PTAP TSG101 blk: -1%; KB-3-1 cytotox: inactive; PINK1 modulator: 4%

How did COc1ccc2c(c1)CCC2=O do in these assays?
KB-V1 cytotox: inactive; KB-3-1 cytotox: inactive; PINK1 modulator: 1%

How did CC(C)n1ncc2c(C(=O)Nc3cccc(S(=O)(=O)N(C)C)c3)cc(C3CC3)nc21 do in these assays?
MCF10A rereplic: inconclusive; SW480 rereplic: 10%; KB-V1 cytotox: 8.2µM*; PTAP TSG101 blk: -4%; KB-3-1 cytotox: inconclusive; PINK1 modulator: -1%

How did CN1C(=O)/C(=C/c2ccccc2Cl)Sc2ccc(C(=O)NCc3cccnc3)cc21 do in these assays?
MCF10A rereplic: 21µM*; SW480 rereplic: -5%; KB-V1 cytotox: inactive; PTAP TSG101 blk: -2%; KB-3-1 cytotox: inactive; PINK1 modulator: -1%

How did CN(C)c1ccc(/C=C2/CCCc3c2nc2ccccc2c3C(=O)O)cc1 do in these assays?
KB-V1 cytotox: inactive; KB-3-1 cytotox: inactive

How did COc1ccc(-n2c(C)cc(C(=O)CN3C(=O)C(=O)N(Cc4ccccc4)C3=O)c2C)cc1 do in these assays?
MCF10A rereplic: 5.8µM*; SW480 rereplic: 8%; KB-V1 cytotox: inconclusive; PTAP TSG101 blk: 1%; KB-3-1 cytotox: inconclusive; PINK1 modulator: 5%

How did COc1cc(C(=O)Nc2ccc3ccccc3c2)cc(OC)c1OC do in these assays?
MCF10A rereplic: 2.6µM*; SW480 rereplic: 1.3µM*; KB-V1 cytotox: inconclusive; PTAP TSG101 blk: -11%; KB-3-1 cytotox: inconclusive; PINK1 modulator: 2%

How did CC(=O)c1cc2c(cc1NC(=O)c1cc(C)nn1-c1ccccc1)OCO2 do in these assays?
MCF10A rereplic: inconclusive; SW480 rereplic: inconclusive; KB-V1 cytotox: inactive; PTAP TSG101 blk: 2%; KB-3-1 cytotox: 5.8µM*; PINK1 modulator: 9%

What do the screens show for `COc1cccc(C(=O)Nc2nc(-c3ccncc3)cs2)c1`?
MCF10A rereplic: -3%; SW480 rereplic: -12%; KB-V1 cytotox: inactive; PTAP TSG101 blk: -1%; KB-3-1 cytotox: inactive; PINK1 modulator: 0%

Results for Cc1c2cnn(-c3ccccc3)c(=O)c2c(C)n1CC(=O)NCc1ccc(Cl)cc1 ?
KB-V1 cytotox: inactive; KB-3-1 cytotox: inactive; PINK1 modulator: 13%
